An excerpt weighted towards active compounds, which were near 7.6% of everything screened.
SW480 rereplic: A quantitative high throughput screen for small molecules that induce DNA re-replication in SW480 colon adenocarcinoma cells; AID 624297, 2012; 340,000 tested, 1.8% active; Potency, µM (series often up to 46.1 µM), for the others: top-dose re-replication activation, most hits filed as activators; SW480 DNA re-replication, Hoechst DNA content imaging, 48 h; note: potency is the fitted concentration of half-maximal effect; % of control where 0% means no effect; nearly all actives have a fitted effect of over 55% in size
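Quantitative HTS format with DMSO vehicle controls; 48 hr drug incubation at 37 C, then 40 min Hoechst staining and scanning imager measurement at 405 nm excitation.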
MCF10A rerep: A quantitative high throughput screen for small molecules that induce DNA re-replication in MCF 10a normal breast cells; MCF 10A DNA re-replication, Hoechst nuclear intensity, 48 h; Potency, µM (titrated, usually from 46.1 µM), for the others: at the top dose activity, positive = re-replication, actives largely listed as activators; 350,000 tested, 2.9% active; note: potency is the fitted concentration of half-maximal effect; % of control where 0% means no effect; nearly all actives have a fitted effect of over 50% in size
KB-3-1 cytotox: qHTS assay for MDR1-selective chemotherapeutics: Primary screen using the parental adenocarcinoma cell KB-3-1 | Potency, µM (highest dose often 46.1 µM), hits mostly cytotoxic | 400,000 tested, 1.4% active | KB-3-1 viability, CellTiter-Glo ATP luminescence, 72 h | AID 1347075, 2019; note: potency is the fitted concentration of half-maximal effect; % is set by controls: 0 for no effect and ±100 for the full control effect; nearly all actives have a fitted effect of over 60% in size
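Screening of KB-3-1 cells (DMEM, 10% FBS, phenol-red free) ran from lowest to highest compound concentration; after 72 h at 37 °C viability was read luminescently and curves fitted.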
KCNH2 3.1 inh: qHTS for Inhibitors of KCHN2 3.1: Mutant qHTS; Potassium voltage-gated channel subfamily H member 2, brain isoform KCNH2 3.1 (human); U2OS KCNH2 3.1, thallium flux FluxOr; active compounds read low; activity change, % (tested at about 1.8 µM); 340,000 tested, 0.95% active;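 active = maximum activity change below -70%; inconclusive = maximum activity change from -70% to -50%; inactive = maximum activity change above -50%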;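 note: thallium influx rate constant from kinetic fluorescence after stimulation buffer; % is set by controls: 0 for no effect and ±100 for the full control effect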
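Kinetic fluorescence (2 min after stimulation buffer) measures Tl+ influx through KCNH2 3.1 expressed by viral transduction in U2OS cells; the rate constant is normalized against DMSO controls serving as positive and negative references.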
KB-V1 cytotox: qHTS assay for MDR1-selective chemotherapeutics: Primary screen using the drug-selected MDR subline cells KB-V1 | KB-V1 MDR cells viability, CellTiter-Glo, 72 h | Potency, µM (doses to about 46.1 µM), most hits filed as cytotoxic | 400,000 tested, 3.4% active | AID 1347076, 2019; note: potency is the fitted concentration of half-maximal effect; % is set by controls: 0 for no effect and ±100 for the full control effect; nearly all actives have a fitted effect of over 60% in size
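In this primary screen, KB-V1 cells overexpressing P-gp are incubated with library compounds (lowest to highest concentration) for 72 h at 37 degrees C before a luminescent ATP viability read.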
hERG WT inh: qHTS for Inhibitors of KCHN2 3.1: Wildtype qHTS; Voltage-gated inwardly rectifying potassium channel KCNH2 (Homo sapiens), Q12809; AID 720551, 2013; U2OS, BacMam KCNH2, thallium flux FluxOr; active compounds read low; 340,000 tested, 0.37% active; activity change, % at 1.84 µM;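 active = maximum activity change below -70%; inconclusive = maximum activity change between -70% and -50%; inactive = maximum activity change above -50%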; note: % is set by controls: 0 for no effect and ±100 for the full control effect
Target sequence (Q12809 whole entry, looked up): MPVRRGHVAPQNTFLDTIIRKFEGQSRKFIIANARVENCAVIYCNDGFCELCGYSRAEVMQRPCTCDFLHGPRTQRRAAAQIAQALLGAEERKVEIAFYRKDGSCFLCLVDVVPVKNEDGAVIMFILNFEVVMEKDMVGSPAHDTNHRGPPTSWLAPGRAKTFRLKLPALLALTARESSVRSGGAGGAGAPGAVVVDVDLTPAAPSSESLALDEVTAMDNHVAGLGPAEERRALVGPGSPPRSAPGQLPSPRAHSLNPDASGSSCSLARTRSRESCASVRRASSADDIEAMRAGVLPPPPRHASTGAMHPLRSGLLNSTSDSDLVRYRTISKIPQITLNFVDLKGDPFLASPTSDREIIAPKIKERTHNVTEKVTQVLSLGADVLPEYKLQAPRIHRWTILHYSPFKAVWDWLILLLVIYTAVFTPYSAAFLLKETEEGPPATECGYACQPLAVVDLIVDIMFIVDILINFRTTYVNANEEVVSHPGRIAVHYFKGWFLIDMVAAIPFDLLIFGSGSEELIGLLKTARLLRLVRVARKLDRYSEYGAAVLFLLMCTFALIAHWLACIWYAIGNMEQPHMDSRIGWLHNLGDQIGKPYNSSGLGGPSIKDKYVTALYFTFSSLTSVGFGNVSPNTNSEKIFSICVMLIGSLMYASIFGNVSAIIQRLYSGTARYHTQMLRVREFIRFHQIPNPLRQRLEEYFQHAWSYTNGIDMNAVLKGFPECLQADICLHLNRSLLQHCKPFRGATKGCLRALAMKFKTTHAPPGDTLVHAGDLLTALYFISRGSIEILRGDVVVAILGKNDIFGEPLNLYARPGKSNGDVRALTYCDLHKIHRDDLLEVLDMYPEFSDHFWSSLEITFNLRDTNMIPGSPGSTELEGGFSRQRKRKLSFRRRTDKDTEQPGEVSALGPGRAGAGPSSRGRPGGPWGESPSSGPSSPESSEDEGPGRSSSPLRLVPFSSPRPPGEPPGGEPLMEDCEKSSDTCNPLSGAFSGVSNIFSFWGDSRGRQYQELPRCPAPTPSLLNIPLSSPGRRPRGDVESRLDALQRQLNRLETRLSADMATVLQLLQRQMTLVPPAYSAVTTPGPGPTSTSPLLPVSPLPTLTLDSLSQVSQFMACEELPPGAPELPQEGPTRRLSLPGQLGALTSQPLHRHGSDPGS
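U2OS cells transduced with wild-type KCNH2 virus are loaded with FluxOr dye for 45 min, and thallium flux is measured in kinetic reads before and after stimulation buffer. Rate constants are normalized to DMSO controls.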
* hit, by the source's call; i = inactive; u = inconclusive; x = no result given. Unless noted, calls come from the whole dose curve; as a rule, active = well fitted curve in the direction sought with a large enough effect; inconclusive = small, poorly fitted or top-dose-only effect, or another doubt; inactive = no such curve, though single readings can be large; an effect the other way counts as inactive or inconclusive.

SMILES | SW480 rereplic | MCF10A rerep | KB-3-1 cytotox | KCNH2 3.1 inh | KB-V1 cytotox | hERG WT inh
O=C(Nc1ccccc1)c1cccc(N2C(=O)C3C4C=CC(C5CC45)C3C2=O)c1 (centres undefined) | -1.1% | -29.3% | i | -4.0 | i | 0.7
OC(COC1CCCCC1)CN1CCN(c2ccccc2)CC1 (centres undefined) | -12.0% | 3.8% | i | 7.9 | u | 0.1
Cc1ccc2c(Cl)c(C(=O)Nc3ccc4c(c3)OCO4)sc2c1 | 20.6µM* | u | i | 7.0 | i | 10.8
Cc1ccc(Cn2c(=N)c(C(=O)NCCN3CCOCC3)cc3c(=O)n4ccccc4nc32)cc1 | u | 0.581µM* | i | 3.6 | i | 9.6
COC(=O)Cn1c(C)nc([N+](=O)[O-])c1Br | -14.5% | 0.0% | i | -1.4 | i | -3.5
CCOC(=O)c1cc2c(=O)n3ccccc3nc2n(C(C)C)c1=NC(=O)c1ccco1 | 7.31µM* | 7.31µM* | i | -1.4 | u | -0.5
CCN(CC)CCNC(=O)c1c2c(nc3ccccc13)C(=O)N(C1CCCCC1)C2 | x | x | u | x | i | x
COc1ccc(CC2(c3ccccc3)NC(=O)NC2=O)cc1 (centres undefined) | u | u | u | 4.3 | u | -3.8
O=C(C1CCC(Cn2c(=S)[nH]c3ccccc3c2=O)CC1)N1CCN(c2ccccc2)CC1 (centres undefined) | 0.2% | u | i | -32.5 | i | 4.5
CCOc1ccccc1N1CC(c2nc3ccccc3n2CCCOc2ccc(OC)cc2)CC1=O (centres undefined) | x | x | i | x | u | x
COc1cccc(C2NC(=S)NC(C)=C2C(=O)c2ccccc2)c1OC (centres undefined) | 5.8µM* | u | 1.84µM* | -0.2 | u | 9.4
COc1ccc(CNC(=O)c2c(N)n(CCCN3CCOCC3)c3nc4ccccc4nc23)cc1 | 2.59µM* | u | i | 8.3 | u | 0.5
COc1ccc(CNC(=O)c2ccc(NC(=O)N3CCCCc4ccccc43)cc2)cc1 | x | x | i | x | i | x
CC(C)CCNC(=O)Nc1ccc2c(c1)N(C)C(=O)CS2 | 0.6% | 0.6% | i | -0.2 | 20.6µM* | -3.6
COC(=O)c1c(-c2ccc(OC)cc2)sc2ccc(N3CCOCC3)cc12 | 0.5% | 10.5% | 14.6µM* | 0.4 | i | -5.3
COc1ccc(Cn2c(SCc3cc(C)ccc3C)nc3cc(OC)c(OC)cc3c2=N)cc1 | u | 3.66µM* | u | -18.9 | 11.2µM* | -3.8
COC(=O)c1cc(C(=O)N2CCN(c3cccc(C)c3C)CC2)cc([N+](=O)[O-])c1 | 4.11µM* | u | 5.8µM* | 13.3 | i | 13.0
CC1(C)Cc2c(cnn2-c2cccc(F)c2)C(NC(=O)c2csnn2)C1 (centres undefined) | 14.0% | 8.3% | i | u | i | -74.0*
CCc1ccc(CN(C)C(=O)c2cc(COc3cncc(Cl)c3)on2)cc1 | x | x | i | -2.0 | u | 1.3
O=C1Cc2cc(S(=O)(=O)N3CCN(c4ccc(C(F)(F)F)cc4)CC3)ccc2N1 | x | x | i | x | i | x
COc1cc(-c2nc3ccc(C)cn3c2NCc2ccccc2)ccc1-c1cccc(Cl)c1 | u | u | i | -49.0 | i | 13.2
C(=C\c1nc(N2CCCC2)c2ccccc2n1)/c1ccccc1 | u | u | 23.1µM* | u | u | -3.4
CCNC(=S)NC1CC2CCCC(C1)N2Cc1ccc(C)cc1 (centres undefined) | -7.7% | 2.8% | i | -44.2 | i | 15.0
Cc1cccc(C(=O)N=C2SC3CS(=O)(=O)CC3N2c2ccccc2)c1 (centres undefined) | -0.7% | 1.5% | i | -5.1 | i | -22.7
